Residue numbers refer to the chain shown, from its start.
How the values were obtained:
Assay in all cases: protein-binding microarray (PBM); PBM: ~300 nM protein, 6 mM HEPES pH 7.8, 80 mM KCl, 0.5 mM EDTA, 0.5 mM EGTA, 6% glycerol, 35 ng/ul poly-dIdC, 1% milk, 1 h, room temperature; Ap Aiptasia and Nv Nematostella (sea anemones) / Co Capsaspora / Aq Amphimedon (sponge) / Dm Drosophila / Hu human; RHD is the Rel homology domain; high values mean tight binding
Conditions in all cases: dsDNA, one strand shown
GST-Ap-NF-kB RHD = molecular target: T1, GST-Ap-NF-kB RHD (Exaiptasia pallida (Aiptasia), UniProt A0A913YAJ5 2-422)
T1 sequence: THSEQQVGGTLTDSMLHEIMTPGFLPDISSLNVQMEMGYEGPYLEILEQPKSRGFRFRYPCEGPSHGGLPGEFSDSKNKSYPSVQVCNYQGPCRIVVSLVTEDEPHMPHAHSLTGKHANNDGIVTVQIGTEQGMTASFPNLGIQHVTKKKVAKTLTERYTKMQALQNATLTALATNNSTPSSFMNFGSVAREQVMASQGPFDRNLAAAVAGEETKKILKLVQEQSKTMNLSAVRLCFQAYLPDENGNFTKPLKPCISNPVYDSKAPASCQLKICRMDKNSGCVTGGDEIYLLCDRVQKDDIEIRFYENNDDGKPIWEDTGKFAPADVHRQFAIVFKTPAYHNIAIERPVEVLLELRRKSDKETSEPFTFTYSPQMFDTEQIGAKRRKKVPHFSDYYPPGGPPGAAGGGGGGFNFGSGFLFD

[1] = molecular target: T2, GST-Nv-NF-kB (Cys allele) (Nematostella vectensis, UniProt E5G601 2-411)
T2 sequence: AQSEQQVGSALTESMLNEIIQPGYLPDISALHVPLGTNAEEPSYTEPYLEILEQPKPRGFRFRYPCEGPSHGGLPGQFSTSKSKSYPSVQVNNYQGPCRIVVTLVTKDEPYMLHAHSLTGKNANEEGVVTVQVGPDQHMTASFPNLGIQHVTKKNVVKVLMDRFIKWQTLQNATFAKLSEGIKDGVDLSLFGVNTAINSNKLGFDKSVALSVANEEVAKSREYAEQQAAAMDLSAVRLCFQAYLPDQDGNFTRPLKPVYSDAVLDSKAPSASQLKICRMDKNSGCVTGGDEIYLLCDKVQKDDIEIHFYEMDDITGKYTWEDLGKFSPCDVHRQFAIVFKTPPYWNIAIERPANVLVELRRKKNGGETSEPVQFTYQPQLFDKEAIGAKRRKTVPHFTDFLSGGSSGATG

[2] = molecular target: T3, GST-Nv-NF-kB (Ser allele) (Nematostella vectensis, UniProt A7UNT2 2-411)
T3 sequence: T2 sequence with Q21R, C66S, S207N, E215Q, V217A, E225K, A268E, D399E

GST-Co-NF-kB = molecular target: T4, GST-Co-NF-kB (Capsaspora owczarzaki, UniProt F1ARL5 200-546)
T4 sequence: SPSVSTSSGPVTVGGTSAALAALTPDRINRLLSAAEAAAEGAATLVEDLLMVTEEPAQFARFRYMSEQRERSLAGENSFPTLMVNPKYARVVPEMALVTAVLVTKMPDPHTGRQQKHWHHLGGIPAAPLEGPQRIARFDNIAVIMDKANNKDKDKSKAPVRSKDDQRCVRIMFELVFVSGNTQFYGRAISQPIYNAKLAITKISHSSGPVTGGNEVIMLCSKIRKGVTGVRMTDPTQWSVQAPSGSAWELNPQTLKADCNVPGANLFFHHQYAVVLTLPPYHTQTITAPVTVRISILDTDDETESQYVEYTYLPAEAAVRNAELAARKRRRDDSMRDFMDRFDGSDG

GST-Dm-Relish = molecular target: T5, GST-Dm-Relish (Drosophila melanogaster, UniProt Q94527 99-473)
T5 sequence: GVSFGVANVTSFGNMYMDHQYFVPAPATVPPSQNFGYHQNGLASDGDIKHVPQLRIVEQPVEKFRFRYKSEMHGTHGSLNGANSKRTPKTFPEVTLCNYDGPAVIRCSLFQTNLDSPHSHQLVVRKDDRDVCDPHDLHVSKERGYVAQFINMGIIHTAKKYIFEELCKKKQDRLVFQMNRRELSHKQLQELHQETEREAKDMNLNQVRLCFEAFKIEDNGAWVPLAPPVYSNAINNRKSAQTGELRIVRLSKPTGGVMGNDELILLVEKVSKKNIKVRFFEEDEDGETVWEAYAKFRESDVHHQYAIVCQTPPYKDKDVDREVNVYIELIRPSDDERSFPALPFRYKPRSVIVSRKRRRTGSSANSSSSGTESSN

GST-Aq-NF-kB = molecular target: T6, GST-Aq-NF-kB (Amphimedon queenslandica, UniProt A9Y5G7 2-389)
T6 sequence: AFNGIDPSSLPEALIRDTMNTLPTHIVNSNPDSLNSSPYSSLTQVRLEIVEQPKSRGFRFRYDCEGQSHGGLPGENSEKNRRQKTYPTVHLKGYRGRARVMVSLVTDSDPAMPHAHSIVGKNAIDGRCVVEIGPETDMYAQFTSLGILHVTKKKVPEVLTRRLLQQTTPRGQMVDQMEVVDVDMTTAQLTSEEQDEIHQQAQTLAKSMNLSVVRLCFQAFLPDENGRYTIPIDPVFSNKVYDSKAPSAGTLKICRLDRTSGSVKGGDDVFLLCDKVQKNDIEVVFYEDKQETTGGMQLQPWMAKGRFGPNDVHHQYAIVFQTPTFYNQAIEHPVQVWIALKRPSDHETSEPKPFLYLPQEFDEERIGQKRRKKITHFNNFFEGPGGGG

GST-Hu-p50 = GST-Hu-p50 (Homo sapiens, UniProt P19838 7-356)
Chain of GST-Hu-p50 (P19838 7-356): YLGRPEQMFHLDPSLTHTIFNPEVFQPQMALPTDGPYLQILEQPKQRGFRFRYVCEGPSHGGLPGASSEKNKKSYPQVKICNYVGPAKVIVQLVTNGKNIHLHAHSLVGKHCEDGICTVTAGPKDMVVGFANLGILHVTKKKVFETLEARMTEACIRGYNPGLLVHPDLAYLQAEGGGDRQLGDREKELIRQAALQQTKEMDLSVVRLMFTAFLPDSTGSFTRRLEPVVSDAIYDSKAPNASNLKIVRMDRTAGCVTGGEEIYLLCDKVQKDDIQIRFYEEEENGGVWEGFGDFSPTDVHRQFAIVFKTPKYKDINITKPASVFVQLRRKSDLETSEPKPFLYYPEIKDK

Sequence	binding signal (GST-Ap-NF-kB RHD) [z-score]	binding signal [1] [z-score]	binding signal [2] [z-score]	binding signal (GST-Co-NF-kB) [z-score]	binding signal (GST-Dm-Relish) [z-score]	binding signal (GST-Aq-NF-kB) [z-score]	binding signal (GST-Hu-p50) [z-score]
CCGATTAACATCAGGGGGAATGATGATGTTAATCGGGTCTTGATTCGCTTGACGCTGCTG	6.17	7.14	7.16	6.6	3.1	4.98	5.4
CCGATTAACATCAACGGATTCCCTGATGTTAATCGGGTCTTGATTCGCTTGACGCTGCTG	2.31	3.57	3.98	2.89	5.42	2.97	1.77
CCGATTAACATCAGGGAAAATAATGATGTTAATCGGGTCTTGATTCGCTTGACGCTGCTG	3.42	6.84	8.05	5.52	2.1	4.47	4.74
CCGATTAACATCAAGGGGGAATCTGATGTTAATCGGGTCTTGATTCGCTTGACGCTGCTG	8.47	8.91	9.87	8.32	6.04	6.38	7.36
CCGATTAACATCATGAATTCCCATGATGTTAATCGGGTCTTGATTCGCTTGACGCTGCTG	1.57	3.03	3.14	2.17	3.29	2.61	2.73
CCGATTAACATCAGGAGGTCCCCTGATGTTAATCGGGTCTTGATTCGCTTGACGCTGCTG	5.22	3.71	2.14	1.57	4.16	5.29	3.18
CCGATTAACATCAGCATCCCCCCTGATGTTAATCGGGTCTTGATTCGCTTGACGCTGCTG	5.21	4.99	4.67	4.85	4.52	4.67	5.05
CCGATTAACATCAGGGAAACATATGATGTTAATCGGGTCTTGATTCGCTTGACGCTGCTG	2.23	3.74	4.15	5.27	1.07	4.73	1.78
CCGATTAACATCACCGTTTCCCCTGATGTTAATCGGGTCTTGATTCGCTTGACGCTGCTG	6.05	6.66	9.86	7.95	2.77	4.66	5.1
CCGATTAACATCACGATTTCCCCTGATGTTAATCGGGTCTTGATTCGCTTGACGCTGCTG	7.82	7.92	10.8	8.64	5.06	5.72	6.24
CCGATTAACATCAGGGGAAAGTATGATGTTAATCGGGTCTTGATTCGCTTGACGCTGCTG	6.56	7.79	9.37	7.64	2.88	5.82	5.75
CCGATTAACATCAAATAAACCCCTGATGTTAATCGGGTCTTGATTCGCTTGACGCTGCTG	4.74	5.11	4.3	2.32	6.13	5.4	4.96
CCGATTAACATCACGGGGAATTATGATGTTAATCGGGTCTTGATTCGCTTGACGCTGCTG	7.23	8.96	9.51	8.2	6.78	6.42	6.24
CCGATTAACATCACCACCCCCCCTGATGTTAATCGGGTCTTGATTCGCTTGACGCTGCTG	4.06	3.75	3.44	3.56	4.58	3.75	4.06
CCGATTAACATCAATATAACCCCTGATGTTAATCGGGTCTTGATTCGCTTGACGCTGCTG	3.99	2.48	2.08	2.11	2.05	2.37	2.73
CCGATTAACATCAGGATTACCCATGATGTTAATCGGGTCTTGATTCGCTTGACGCTGCTG	2.92	2.65	2.12	1.67	2.52	3.19	1.83
CCGATTAACATCAGGGGGTACAATGATGTTAATCGGGTCTTGATTCGCTTGACGCTGCTG	4.98	3.08	4.91	4.94	2.37	2.98	3.09
CCGATTAACATCAAACGCCCCCCTGATGTTAATCGGGTCTTGATTCGCTTGACGCTGCTG	4.79	4.46	3.85	3.84	4.9	5.57	5.03
CCGATTAACATCAGAAAATCCCCTGATGTTAATCGGGTCTTGATTCGCTTGACGCTGCTG	10.4	12	13.8	4.89	9.8	8.95	8.46
CCGATTAACATCAGGGAAAAATATGATGTTAATCGGGTCTTGATTCGCTTGACGCTGCTG	3.68	5.51	7.16	5.79	2.03	5.19	4.2
CCGATTAACATCAGGGGGAAACATGATGTTAATCGGGTCTTGATTCGCTTGACGCTGCTG	6.11	7.08	9.19	10.9	3.99	5.49	6.58
CCGATTAACATCAAATACCCCCATGATGTTAATCGGGTCTTGATTCGCTTGACGCTGCTG	6.79	4.49	4.86	5.57	3.98	4.48	5.11
CCGATTAACATCAGGGAAACTAATGATGTTAATCGGGTCTTGATTCGCTTGACGCTGCTG	2.58	3.94	4.37	3.69	1.22	3.45	2.79
CCGATTAACATCAGGGGAAATCATGATGTTAATCGGGTCTTGATTCGCTTGACGCTGCTG	7.92	8.72	11.1	7.67	5.47	5.97	6.18
